The values below come from PubChem BioAssay AID1159577 (Broad Institute, 2015).

The whole screen tested about 1,300 compounds, of which about 240 (18%) were called active. Another 8% or so got no clear call; they are omitted. How the calls were made is not given here. Not all results are given here. Results with a measured potency or affinity are listed apart.

The nature of the assay: toxicity to human hepatoma HepG2 cells – cell-based, cherry-picked samples, cytotoxicity control, dose response (AID 1159577). The settings on record: HepG2 cytotoxicity counterscreen, plate reader; series mostly up to 19.5 µM.
In the case of `COc1ccc(NC(=O)N2CCCCN3[C@H](CO)[C@H](c4ccc(C#CCC(C)C)cc4)[C@@H]3C2)cc1`, the result was inactive.
For `O=C(Nc1cccc(F)c1)N1CCCCN2[C@H](CO)[C@H](c3ccc(C#Cc4ccccc4)cc3)[C@@H]2C1`, the outcome was inactive.
In the case of `O=C(Nc1cccc(F)c1)N1CCCCN2[C@@H](CO)[C@H](c3ccc(C#Cc4cccnc4)cc3)[C@@H]2C1` it was “inactive”; in that of `COc1ccc(NC(=O)N2CCCCN3[C@@H](CO)[C@H](c4ccc(C#Cc5ccccn5)cc4)[C@@H]3C2)cc1`, “inactive”.
Consider `O=C(Nc1ccccc1)N1CCCCN2[C@H](CO)[C@H](c3ccc(C#Cc4ccccc4)cc3)[C@@H]2C1`, for which the outcome was inactive.
To `O=C(Nc1ccccc1)N1CCCCN2[C@@H](CO)[C@H](c3ccc(C#Cc4cccnc4)cc3)[C@@H]2C1` belongs “inactive”.
In the case of `COc1ccc(C#Cc2ccc3c(c2)[C@H]2[C@H](CCN2C(=O)c2ccccn2)[C@@H](CO)N3)cc1`, the outcome was inactive.
To `COc1ccc(NC(=O)N2CCC3(CC2)CN(C(=O)C2CCC2)[C@H](CO)c2c3c3ccc(OC)cc3n2C)cc1` belongs “inactive”.
In the case of `C[C@@H]1CN([C@H](C)CO)C(=O)c2c(c3ccccc3n2C)-c2ccccc2CO[C@H]1CN(C)S(=O)(=O)c1ccc(C(F)(F)F)cc1` it was “inactive”; in that of `C[C@@H]1CN([C@@H](C)CO)C(=O)c2c(c3ccccc3n2C)-c2ccccc2CO[C@H]1CN(C)C(=O)Cc1ccccc1`, “inactive”.
Take `CCC(=O)N1CC2(C1)[C@@H](c1ccc(-c3cccc(OC)c3)cc1)[C@@H](CO)N2C(C)=O`: the compound was classed as inactive.
In the case of `CO[C@H]1CN(C)C(=O)c2cc(NC(=O)C3CC3)ccc2OC[C@H](C)N(Cc2cc(F)ccc2F)C[C@@H]1C` it was “inactive”.
Take `COc1ccc(S(=O)(=O)Nc2ccc3c(c2)CC(=O)N([C@@H](C)CO)C[C@H](C)[C@H](CN(C)S(=O)(=O)c2ccc(C)cc2)O3)cc1`: the compound was called inactive.
To `Cc1ccc(S(=O)(=O)N(C)C[C@H]2OCc3ccccc3-c3c(n(C)c4ccccc34)C(=O)N([C@@H](C)CO)C[C@H]2C)cc1` belongs “inactive”.
Turning to `COc1ccc(NC(=O)N2CCCCN3[C@H](CO)[C@H](c4ccc(C#Cc5ccccc5)cc4)[C@@H]3C2)cc1`, the compound was called inactive.
To `COc1ccc(C#Cc2ccc([C@H]3[C@H]4CN(C(=O)Nc5ccccc5)CCCCN4[C@H]3CO)cc2)cc1` belongs “inactive”; to `COc1ccc(NC(=O)Nc2ccc3c(c2)[C@H]2C[C@H](CC(=O)N4CCc5ccccc5C4)O[C@H](CO)[C@H]2O3)cc1`, “inactive”; to `COc1ccccc1-c1cccc(-c2nc(C(=O)Nc3nccs3)cc3c2[C@H](CCO)N(C(=O)CC2CC2)C3)c1`, “inactive”.
In the case of `CO[C@H]1CN(C)C(=O)c2cc(NS(=O)(=O)c3ccccc3C)ccc2OC[C@H](C)N(C)C[C@H]1C`, the result was inactive.
In the case of `CC(C)(O)C#Cc1ccc([C@H]2[C@H](CO)N3CCCCN(C(=O)c4ccc(F)cc4)C[C@@H]23)cc1` it was “inactive”; in that of `COc1ccc2c3c(n(C)c2c1)[C@H](CO)N(CC1CC1)CC31CN(C(=O)c2ccc3c(c2)OCO3)C1`, “inactive”; in that of `CO[C@@H]1CN(C)C(=O)c2ccc(NC(=O)C3CCC3)cc2OC[C@@H](C)N(CC2CCCCC2)C[C@H]1C`, “inactive”.
Consider `CO[C@@H]1CN(C)C(=O)c2cc(NC(=O)c3ccccc3F)ccc2OC[C@H](C)N(C(=O)c2ccccc2F)C[C@@H]1C`, for which the compound was classed as inactive.
Take `C[C@H](CO)N1C[C@H](C)[C@@H](CN(C)C(=O)Nc2cccc3ccccc23)Oc2ccc(NC(=O)Cc3cn(C)c4ccccc34)cc2C1=O`: the compound was called inactive.
Take `C[C@H](CO)N1C[C@H](C)[C@@H](CN(C)S(=O)(=O)c2ccc(C(F)(F)F)cc2)OCc2ccccc2-c2c(n(C)c3ccccc23)C1=O`: the outcome was inactive.
`N#C[C@@H]1[C@H](c2ccccc2-c2cccc(F)c2)[C@@H](CO)N1C(=O)C1CCCC1`: the result was inactive.
In the case of `CC(C)(C)[S@@](=O)N1Cc2cc(C(=O)N[C@@H]3CCN(Cc4ccccc4)C3)nc(-c3cccc(-c4cccnc4)c3)c2[C@H]1CCO`, the compound was called inactive.
For the compound `COCc1cn([C@@H]2C[C@@H]3O[C@H](CO)CC[C@@H]3O[C@@H]2CCc2ccc(-c3ccc(OC)cc3)cc2)nn1`, the outcome was inactive.
On to `CCCNC(=O)Nc1ccc2c(c1)C(=O)N(C)C[C@@H](OC)[C@H](C)CN(C(=O)C1CCOCC1)[C@@H](C)CO2`, for which the compound was called inactive.
To `COc1ccc(NC(=O)N(C)C[C@@H]2Oc3cc(-c4ccc(C)cc4)ccc3S(=O)(=O)N([C@H](C)CO)C[C@@H]2C)cc1` belongs “inactive”; to `C[C@H]1CN([C@@H](C)CO)S(=O)(=O)c2ccc(C#Cc3ccccc3)cc2O[C@@H]1CN(C)S(=O)(=O)c1cn(C)cn1`, “inactive”; to `COc1ccc(NC(=O)N2CCCCN3[C@H](CO)[C@H](c4ccc(C#Cc5ccccn5)cc4)[C@@H]3C2)cc1`, “inactive”.
With `COc1cccc(CN2CCCCN3[C@H](CO)[C@@H](c4ccc(C#Cc5cccnc5)cc4)[C@@H]3C2)c1`, the compound was called inactive.
In the case of `O=C(Nc1ccccc1)N1CCCCN2[C@H](CO)[C@H](c3ccc(C#Cc4cccnc4)cc3)[C@@H]2C1` it was “inactive”.
With `C[C@@H]1CN([C@H](C)CO)C(=O)c2c(c3ccccc3n2C)-c2ccccc2CO[C@@H]1CN(C)C(=O)[C@H](C)c1ccccc1`, the call was inactive.
`C[C@@H]1CN([C@H](C)CO)C(=O)c2ccccc2-c2ccccc2CO[C@H]1CN(C)C(=O)Nc1cccc(Cl)c1Cl`: the outcome was inactive.
Turning to `C[C@H](CO)N1C[C@H](C)[C@H](CN(C)Cc2ccc(Oc3ccccc3)cc2)Oc2c(NC(=O)c3nc4ccccc4s3)cccc2C1=O`, the call was inactive.
Consider `C[C@H](CO)N1C[C@H](C)[C@H](CN(C)S(=O)(=O)c2cccs2)Oc2ccc(NC(=O)Cc3cn(C)c4ccccc34)cc2C1=O`, for which the result was inactive.
Turning to `COc1ccc(C#Cc2ccc3c(c2)O[C@H](CN(C)S(=O)(=O)c2ccccc2F)[C@@H](C)CN([C@H](C)CO)S3(=O)=O)cc1`, the compound was classed as inactive.
As for `CC(C)(C)[S@@](=O)N1Cc2cc(C(=O)NCCN3CCCC3)nc(-c3cccc(-c4ccc(C#N)cc4)c3)c2[C@H]1CCO`, the outcome was inactive.
As to `COCC(=O)Nc1ccc2c(c1)C(=O)N(C)C[C@H](OC)[C@H](C)CN(Cc1cc(F)ccc1F)[C@@H](C)CO2`, the outcome was inactive.
For the compound `COc1ccccc1CNC(=O)C[C@H]1C[C@H]2c3cc(NC(=O)Cc4ccncc4)ccc3O[C@H]2[C@H](CO)O1`, the compound was called inactive.
